According to the supplement of paper PMC6555819:

Tests used:
Assay in all cases: PBM binding z-score (relative to random genomic background probes); higher = stronger binding; sequences stand for … in GC…GCGATTGACAGCGTAGAATGAAGG
[1] = tested on: FXR:RXRa (NR concentration 270 nM, RXRa partner concentration 90 nM)
How it was run: (§1)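 Binding z-scores take random background probes as their reference. They come from custom Agilent 4×180K protein-binding microarrays incubated 1 h with ligand-free nuclear receptor dimers, with antibodies against each partner (one per run) detecting binding. Scanned fluorescence was regression-normalized.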

[2] = tested on: LXRa:RXRa (NR concentration 270 nM, RXRa partner concentration 90 nM)
How it was run: as §1

[3] = tested on: LXRa homodimer (NR concentration 270 nM)
How it was run: as §1

[4] = tested on: LXRb:RXRa (NR concentration 270 nM, RXRa partner concentration 90 nM)
How it was run: as §1

[5] = tested on: LXRb homodimer (NR concentration 270 nM)
How it was run: as §1

[6] = tested on: PPARa:RXRa (NR concentration 270 nM, RXRa partner concentration 90 nM)
How it was run: as §1

[7] = tested on: PPARg:RXRa (NR concentration 180 nM, RXRa partner concentration 90 nM)
How it was run: as §1

[8] = tested on: PPARg:RXRa 270nM:90nM, anti-RXR (NR concentration 270 nM, RXRa partner concentration 90 nM)
How it was run: as §1

[9] = tested on: PPARg:RXRa 30nM:10nM, anti-RXR (NR concentration 30 nM, RXRa partner concentration 10 nM)
How it was run: as §1

[10] = tested on: PPARg:RXRa 90nM:30nM, anti-RXR (NR concentration 90 nM, RXRa partner concentration 30 nM)
How it was run: as §1

[11] = tested on: PPARg:RXRa DBDmut IVT, anti-RXR (DBD mutation: RXRa K156A/R161A, NR concentration 270 nM, RXRa partner concentration 90 nM)
How it was run: as §1

[12] = tested on: PPARg:RXRa IVT, anti-PPARg (NR concentration 270 nM, RXRa partner concentration 90 nM)
How it was run: as §1

[13] = tested on: PPARg DBDmut:RXRa IVT, anti-PPARg (DBD mutation: PPARg1 K132A/R137A, NR concentration 270 nM, RXRa partner concentration 90 nM)
How it was run: as §1

[14] = tested on: PPARg DBDmut IVT, anti-PPARg (DBD mutation: PPARg1 K132A/R137A, NR concentration 270 nM)
How it was run: as §1

[15] = tested on: PPARg homodimer (NR concentration 180 nM)
How it was run: as §1

[16] = tested on: PXR:RXRa (NR concentration 270 nM, RXRa partner concentration 90 nM)
How it was run: as §1

[17] = tested on: PXR homodimer (NR concentration 270 nM)
How it was run: as §1

[18] = tested on: RARa:RXR (NR concentration 270 nM, RXRa partner concentration 90 nM)
How it was run: as §1

[19] = tested on: RARa homodimer (NR concentration 270 nM)
How it was run: as §1

[20] = tested on: RARb:RXRa (NR concentration 270 nM, RXRa partner concentration 90 nM)
How it was run: as §1

Sequence	PBM binding z-score [1]	PBM binding z-score [2]	PBM binding z-score [3]	PBM binding z-score [4]	PBM binding z-score [5]	PBM binding z-score [6]	PBM binding z-score [7]	PBM binding z-score [8]	PBM binding z-score [9]	PBM binding z-score [10]	PBM binding z-score [11]	PBM binding z-score [12]	PBM binding z-score [13]	PBM binding z-score [14]	PBM binding z-score [15]	PBM binding z-score [16]	PBM binding z-score [17]	PBM binding z-score [18]	PBM binding z-score [19]	PBM binding z-score [20]
CGTCCAAGGGCAAGGTCAGTGAAAGAGACTCGAA	1.95	1.58	-0.119	1.22	-0.836	2.75	0.977	1.31	-0.324	0.436	0.735	1.62	-1.01	-1.55	0.963	1.68	-0.101	2.16	0.0198	3.94
GCTAGTTGGTCAGTAAAAGGTCAAACACCGGTCG	3.88	5.14	6.12	4.91	1.54	4.71	2.68	4.45	2.84	4.37	1.17	2.62	-0.0315	0.251	4.94	5.21	1.94	6.29	1.53	4.13
TTGAGTAGGTTAGGGGCATTCAGAATGGCGTCGA	0.794	0.55	0.331	1.42	1.36	1.84	1.34	2.8	1.58	2.25	3.21	2.8	0.225	0.781	1.61	0.703	1.3	0.894	1.42	1.42
ACTATTAGTGGACTTAGGGCAACCGATACGACGC	0.086	-0.113	-0.0613	-0.278	0.0908	-0.455	0.923	0.348	0.284	0.211	0.261	0.425	0.622	0.53	-0.531	-0.184	0.307	-0.1	0.447	0.196
CCTTACGGGTCACGAGGGTATAGCACGACGAGCG	6.44	4.54	-0.0656	3.48	-0.518	5.73	6.45	6.17	2.67	5.26	3.29	5.07	0.569	0.0491	2.12	4.23	-0.0662	4.88	0.889	4.44
ATCTCTAGGTACGACTCAGTTCAGTGAAGAACGC	0.373	0.42	0.735	0.686	1.15	0.0584	0.161	0.105	0.235	-0.098	0.59	0.456	0.443	1.02	0.793	1.4	1.82	0.363	1.28	0.504
CGAACTAGGTCATTGACAGGACATTGAATAGTAA	3.53	3.53	1.19	2.32	0.107	4.56	7.27	6.42	4.27	5.95	8.1	8.23	1.94	1.62	1.29	2.35	0.404	2.06	0.367	3.52
TCTCGGAGGACACGAAAGGTCAAAGCTCGACATC	4.46	5.45	6.31	4.92	0.987	4.72	2.15	3.75	2.79	3.33	1.72	2.11	-0.166	-0.0155	3.27	5.39	1.21	5.48	1.41	4.55
GCTTGTAGATCTAGGTTAAGAAAGACTAAGCTAA	-0.373	-0.228	-0.5	-0.166	-0.791	1.14	0.547	0.539	0.267	0.418	3.21	3.27	0.608	0.399	-1.08	-0.4	-0.246	0.0619	-0.0444	0.0938
TCGAGTAGCTTAGGGGCATTCAGAATGGCGTCGA	-0.301	-0.0309	-0.497	0.0994	-1.06	0.246	-0.362	0.211	0.569	0.263	0.336	-0.404	-0.673	-0.923	-0.986	0.0972	-0.797	0.217	-1.45	0.238
TAGCCAAGGTCATGCGGGCCAGTATAGTGTCGGC	7.03	4.97	1.17	3.87	0.499	5.58	4.64	4.84	1.61	3.73	1.6	3.47	1.13	0.504	1.92	4.35	1.1	4.48	0.0818	5.09
CGTCCAAGGTCAAAGGTCTGTGAAGAGATGACGG	7.64	5.46	1.27	4.26	0.554	5.87	7.08	6.81	4.47	6.48	3.5	4.39	1	0.0198	3.15	4.82	1.13	6.06	0.626	5.4
TCTAGCAGGCCAGAGGGTCACGCAAGAGGTACGG	1.68	1.54	-0.618	1.93	-1.47	3.24	2.4	2.99	1.96	2.57	0.77	1.31	-0.82	-1.03	0.618	2.62	-0.51	3.55	-0.463	2.84
CCAGACAGGTGAGAAGGTAACTCATCCTCGATTA	0.223	0.195	0.213	0.16	-0.283	0.773	0.558	0.703	0.0272	0.508	1.17	0.6	-0.78	0.324	0.757	0.375	0.22	0.525	0.718	0.607
ACTATTAGTTGATTTAGGGCAACCGATACGACGC	0.352	0.0302	0.44	0.0865	1.19	0.816	0.99	0.588	0.446	0.717	1.57	2.39	2.12	1.32	1.41	0.00966	0.993	0.345	1.47	0.582
ATCGAAAGGTCGTGAGGTGAGTATACAGAAAGGC	5.57	4.25	0.175	3.13	0.435	4.95	4.06	4.39	1.92	3.28	-0.0528	2.47	1.08	1.25	2.77	3.39	0.278	4.21	0.287	4.02
TCAGACAGGTGAAGGTAATTCAGGTACGCAGTCG	1.15	1.22	-0.0461	1.11	0.0602	1.41	0.743	2.25	3.9	3.02	2.77	1.13	0.166	0.166	1.05	0.684	0.0937	1.21	0.385	1.08
GGAACGAGTGCAAAGTTGATAGCATCTGTCGACG	0.106	-0.0741	-0.379	-0.315	-0.482	1.8	2.13	3.33	0.95	3.02	-0.204	0.102	-0.12	0.22	-0.16	0.715	0.211	0.728	-0.6	0.396
GCTATTAGTTGAAAGGGCAACCTAATGATTCTCG	0.451	0.673	0.238	1.08	-0.393	2.38	2.46	4.31	2.24	4.3	0.686	0.831	0.904	0.354	0.978	0.94	0.54	1.56	0.795	2.02
CGTCCAAGGTCAGAGAGGTCAGCGAATGCCGAGT	6.38	5.44	3.27	4.32	0.249	5.09	4	4.67	0.981	3.07	3.1	3.68	-0.551	-0.132	3.56	6.27	10.9	6.31	2.51	5.22
CCGACTGGGGCATAAGGTTACCACAAGCCAGCCC	0.502	1.28	-0.388	0.812	-0.551	2.07	2.44	3.27	0.735	2.92	2.87	3.09	-1.04	-1.03	0.364	0.223	-0.315	1.25	-0.43	1.73
TCATATAGGTAAATGCTGGGTGAAAGTCCGATCT	1.03	1.11	0.288	0.818	0.924	1.38	0.836	2.2	3.63	3.26	4.13	2.63	0.471	0.976	1.04	0.606	0.456	0.833	1.19	0.495
CCTACTGGGCCAAAGGTCATCGATTCCAATGCTC	4.44	5.28	3.59	4.41	0.378	6.8	11.5	10.6	10.6	11.5	4.64	6.76	0.425	-0.332	3.7	5.15	0.811	6.16	1.37	4.7
TTACCAAGGTGAAAGGTCCTTGATGCACGCCTTG	1.03	1.02	-0.388	1.06	-1.03	3.88	5.66	6.39	4.88	6.09	2.49	4.34	-0.24	0.133	0.166	1.1	-0.666	2.31	-0.838	1.93
CCGACTGGGGCAAAGTTTACCATACTCAGTACGA	-0.248	0.0946	-0.139	0.553	-0.586	3.67	8.3	7.72	6.38	8.55	4.45	4.71	-0.8	-0.571	0.875	0.182	0.0528	0.465	-0.24	1.41
TAGCCTAGGTCATGCGGGCCAGTGTAGTGTCGGC	3.71	2.88	-0.0482	1.38	-0.348	3.17	1.5	2.27	-0.122	1.26	1.76	2.75	-0.395	-0.723	0.153	1.23	-0.733	1.69	-1.29	3.72
ATATGGAGGTTACATCCGGGTCATTCAGGCTATG	2.99	5.32	1.94	3.8	0.764	3.79	3.01	2.85	0.871	1.91	2.72	3.63	1.46	0.791	2.15	4.57	2.76	4.94	0.676	2.88
CCGAGTAGGTTTTGGGGCATTCAGGCAACGGTGA	0.199	0.0127	-0.127	0.177	-0.134	0.31	-0.0212	0.955	-0.147	0.58	0.795	0.696	-0.353	-0.0504	0.76	-0.31	-0.0267	0.2	0.947	0.205
